Screening data deposited in PubChem BioAssay by The Scripps Research Institute Molecular Screening Center.
In the library only some 3.5% were active in any assay of this set; here they are far more common.
FBW7 act: activators of human E3 ligase FBW7. Q969H0. AlphaScreen FBW7–phospho-cyclin E peptide binding, activator screen. normalized activity (activation), % at 26.1 µM. 650,000 tested, 0.13% active. AID 1259310; in the data active means normalized activity above about 1.9%;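 further: purified mutant Fbw7 with reduced substrate affinity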
MITF inh: human MITF inhibition, primary screen; O75030; AlphaScreen MITF homodimerization, bead proximity signal; inhibition, % at 2.6 µM; 650,000 tested, 0.91% active; in the data active means inhibition above about 50%;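 further: 0% = vehicle wells with protein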
Target sequence (O75030 whole entry, looked up): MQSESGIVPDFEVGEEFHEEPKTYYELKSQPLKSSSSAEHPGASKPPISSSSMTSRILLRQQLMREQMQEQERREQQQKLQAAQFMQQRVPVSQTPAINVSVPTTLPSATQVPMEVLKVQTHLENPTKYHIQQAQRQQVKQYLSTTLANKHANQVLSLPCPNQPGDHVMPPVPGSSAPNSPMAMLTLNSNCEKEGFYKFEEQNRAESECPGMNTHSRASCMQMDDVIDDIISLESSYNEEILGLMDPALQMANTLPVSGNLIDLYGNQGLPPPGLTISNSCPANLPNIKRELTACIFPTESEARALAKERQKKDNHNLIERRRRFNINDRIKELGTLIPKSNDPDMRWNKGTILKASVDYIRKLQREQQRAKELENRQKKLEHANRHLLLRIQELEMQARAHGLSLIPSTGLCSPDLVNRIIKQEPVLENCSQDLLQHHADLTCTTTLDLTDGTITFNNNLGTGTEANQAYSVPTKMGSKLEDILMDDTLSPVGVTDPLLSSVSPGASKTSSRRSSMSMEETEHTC
GPR151 activ: activators of human GPR151 | activation, % at 11.2 µM | AID 1508602 | 650,000 tested, 1% active | PathHunter beta-arrestin GPR151 cells, luminescence; in the data active means activation above about 4.9%;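 further: 0% = median of compound wells and 100% = cells with positive control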
TEAD-YAP inh: TEAD-YAP interaction inhibition; HEK-TIYL cells, TEAD-Gal4/YAP UAS-luciferase luminescence; inhibition, % at 9.12 µM; 640,000 tested, 1.4% active; AID 1259422; in the data active means inhibition above about 32%;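 further: 0% = median of test compound wells and 100% = reference inhibitor wells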
GPR151 confirm: confirmation of human GPR151 activators; shares compounds with GPR151 activ; 6,700 tested, under 10 active; GPR151 PathHunter beta-arrestin cells, luminescence, 90 min; % of EA-reagent control over plate median; activation, % at 11.2 µM;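 active means mean percent activation across replicates above the confirmation screen cutoff of 4.91%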
GPR119 counter: activates human GPR119 in a GPR151 counter-screen; shares compounds with GPR151 activ; 6,700 tested, 0.3% active; GPR119 PathHunter beta-arrestin cells, luminescence, 90 min; 0 = compound-well median, 100 = enzyme-acceptor control; activation, % at 11.2 µM;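 active means mean percent activation in the counterscreen above 29.09%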;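 further: counterscreen on off-target GPR119 to flag nonselective hits from the GPR151 activator screen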
* = called active by the depositor.

`COc1ccc(N2CC(NC(=O)NC(c3ccccc3)c3ccccc3)CC2=O)cc1` (configuration not stated) gave FBW7 act 0.0, MITF inh -7.3, GPR151 activ 6.1*, TEAD-YAP inh 10.9, GPR151 confirm 0.3 and GPR119 counter 1.2.
Screening O=C(NN1C(=O)/C(=C/c2ccc(O)cc2)SC1=S)c1cccc(O)c1 returned FBW7 act -0.5, MITF inh 0.5, GPR151 activ -1.0 and TEAD-YAP inh -2.9.
`Cc1cnc(Cl)nc1NCc1ccccc1` gave FBW7 act 0.3, MITF inh 5.3, GPR151 activ 5.6*, TEAD-YAP inh -10.4, GPR151 confirm 0.3 and GPR119 counter 3.4.
`O=C(c1cc(-c2cccc(O)c2)on1)N1CCCCCC1` gave FBW7 act 0.0, MITF inh -7.8, GPR151 activ -0.5 and TEAD-YAP inh 31.1.
Cc1ccc(C(C)C)c(OCC(=O)Nc2ccccc2N(C)C)c1 was read as FBW7 act -0.1, MITF inh 0.7, GPR151 activ -1.4 and TEAD-YAP inh -2.0.
For Cc1ccccc1Nc1nc(N)nc(COc2ccc([N+](=O)[O-])cc2Cl)n1 the results were FBW7 act 0.5, MITF inh 6.1, GPR151 activ 5.7*, TEAD-YAP inh -7.4, GPR151 confirm 0.5 and GPR119 counter 2.9.
Screening c1ccc(CN2CCC(Nc3nc(Nc4ccccc4)nc4c3ncn4-c3ccsc3)CC2)cc1 returned FBW7 act -0.2, MITF inh 8.4, GPR151 activ -0.6 and TEAD-YAP inh 8.2.
For CCOC(=O)c1cccc(NC(=O)c2ccccc2OCC)c1 the results were FBW7 act 0.2, MITF inh 8.5, GPR151 activ 5.5*, TEAD-YAP inh -3.8, GPR151 confirm -0.3 and GPR119 counter -4.8.
For CC(C)(C)Nc1nc(-c2cccc(Br)c2)cs1 the results were FBW7 act 0.0, MITF inh -4.3, GPR151 activ 7.5*, TEAD-YAP inh -21.3, GPR151 confirm 0.8 and GPR119 counter -8.9.
`COc1cc(C(=O)Nc2cc(C)c(O)cc2C)cc(OC)c1OC` gave FBW7 act 0.0, MITF inh -6.0, GPR151 activ 6.1*, TEAD-YAP inh 4.7, GPR151 confirm 1.1 and GPR119 counter 4.2.
For CC(C)n1c(=O)n(CC(=O)NC2CCCC2)c2cccnc21 the results were FBW7 act 0.0, MITF inh 14.1, GPR151 activ 0.7 and TEAD-YAP inh 13.4.
Cc1ccc(NC(=S)N(Cc2ccccc2)Cc2cccs2)cc1 was read as FBW7 act 0.0, MITF inh 12.8, GPR151 activ 1.6 and TEAD-YAP inh -9.6.
Screening O=S(=O)(Nc1ccccc1)c1ccc2c(c1)Cc1cc(S(=O)(=O)Nc3ccccc3)ccc1-2 returned FBW7 act 0.0, MITF inh 16.1, GPR151 activ 1.4 and TEAD-YAP inh -6.5.
`Cc1cc(NC(=O)C(C)(C)C)ccc1Br` gave FBW7 act 0.0, MITF inh -7.4, GPR151 activ 2.0 and TEAD-YAP inh -0.5.
For CCN(CC)C(=O)CN1CCC(O)(c2ccccn2)CC1 the results were FBW7 act 0.0, MITF inh 8.6, GPR151 activ -1.8 and TEAD-YAP inh 14.6.
COc1ccc(-c2cc(-c3ccccc3)nc(SCCCC(=O)c3ccc(F)cc3)c2C#N)cc1 was read as FBW7 act -0.3, MITF inh 2.5, GPR151 activ 0.3 and TEAD-YAP inh -3.9.
CCCSc1nnc2c(n1)OC(c1ccc(SC)cc1)Nc1ccccc1-2 (configuration not stated) was read as FBW7 act 0.2, MITF inh 3.5, GPR151 activ 5.6*, TEAD-YAP inh -59.5, GPR151 confirm -0.2 and GPR119 counter 4.7.
For CC(C(=O)NCCCN1CCN(C2CCCCC2)CC1)n1ncn2cccc2c1=O (configuration not stated) the results were FBW7 act -0.2, MITF inh -2.9, GPR151 activ 2.3 and TEAD-YAP inh 2.8.
Cc1ccc(-c2nc3cc(NC(=O)c4cc(Br)ccc4Cl)ccc3o2)cc1Br was read as FBW7 act -0.4, MITF inh 0.4, GPR151 activ 6.1*, TEAD-YAP inh 7.5, GPR151 confirm 0.0 and GPR119 counter 9.0.
`CCOC(=O)C1=C(N)N2C(=O)C(C)SC2=C(C(=O)OC)C1c1ccc(Cl)cc1` (configuration not stated) gave FBW7 act 0.1, MITF inh 7.7, GPR151 activ 0.5 and TEAD-YAP inh 11.6.
`NC(=O)COC(=O)c1cccc(S(=O)(=O)N2CCCc3ccccc32)c1` gave FBW7 act 0.0, MITF inh 0.1, GPR151 activ 6.1*, TEAD-YAP inh -3.9, GPR151 confirm -0.4 and GPR119 counter -1.2.
c1ccc2sc(SCc3cn4ccccc4n3)nc2c1 was read as FBW7 act 0.2, MITF inh 14.1, GPR151 activ -0.7 and TEAD-YAP inh -52.8.
`COc1cccc(NC(=S)NC2CC2)c1` gave FBW7 act -0.1, MITF inh -1.9, GPR151 activ 1.1 and TEAD-YAP inh 6.1.
CCOc1ccc(NC(=O)c2cccnc2)c([N+](=O)[O-])c1 was read as FBW7 act 0.0, MITF inh -0.5, GPR151 activ 5.8*, TEAD-YAP inh 46.2*, GPR151 confirm 1.0 and GPR119 counter 8.5.
For Cn1c(=O)c2c(SCCN3CCCC3)ccnc2n(C)c1=O the results were FBW7 act 0.0, MITF inh 5.8, GPR151 activ 1.0 and TEAD-YAP inh -0.1.
Screening Cc1noc(C)c1-c1nc(N)c2ncn(Cc3ccc(C(F)(F)F)cc3)c2n1 returned FBW7 act 0.2, MITF inh 12.1, GPR151 activ 5.8*, TEAD-YAP inh -14.8, GPR151 confirm -1.2 and GPR119 counter -9.3.
For O=C(NC1CC1)c1cnc(NCCCN2CCCC2=O)s1 the results were FBW7 act -0.1, MITF inh 3.1, GPR151 activ 6.0*, TEAD-YAP inh 2.1, GPR151 confirm 0.5 and GPR119 counter -5.3.
`CN(Cc1ccccc1)C(=O)CCC1CCN(C(=O)C(=O)c2ccccc2)CC1` gave FBW7 act -0.2, MITF inh -7.1, GPR151 activ 5.2*, TEAD-YAP inh -19.3, GPR151 confirm -0.8 and GPR119 counter 2.1.
Screening CC(=O)N(c1cc2sc(=O)oc2c2ccccc12)S(=O)(=O)c1cccs1 returned FBW7 act 0.0, MITF inh -1.6, GPR151 activ 0.4 and TEAD-YAP inh 2.4.
`CCOC(=O)C1CCN(c2ccc(N3C(=O)C4CC=CCC4C3=O)cc2[N+](=O)[O-])CC1` (configuration not stated) gave FBW7 act 0.2, MITF inh 17.7, GPR151 activ 0.4 and TEAD-YAP inh 7.9.
